Screens deposited in PubChem BioAssay by National Center for Advancing Translational Sciences (NCATS).
An excerpt weighted towards active compounds, which were near 9.3% of everything screened.
ELG1 genotox = induces genotoxicity in HEK293T cells with luciferase-tagged ELG1 | HEK293T ELG1-luciferase reporter, luminescence, 16 h | Potency, µM (titrated, usually from 46 µM), usual class: activators | 330,000 compounds, 1.3% hits; also: nearly all actives have a fitted effect of over 60% in size
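DMSO vehicle served as control against compound-treated ELG1-luciferase HEK293T cells; exposure lasted 16 hr at 37 °C and 5% CO2, followed by ONE-Glo luminescence detection after 30 min.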
SMN2 splice enh = increases expression of the SMN2 splice variant; HEK293 SMN2-luciferase splicing reporter, luminescence, 30-36 h; Potency, µM (top dose mostly 46.1 µM), most hits filed as activators; 210,000 compounds, 2.8% hits; AID 1458; also: nearly all actives have a fitted effect of over 55% in size
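HEK293 cells carry an SMN2 […]–luciferase reporter in which exon 7 inclusion puts luciferase in frame. Cells were plated 10-12 h before compound addition, then incubated 30-36 h at 37C. ONE-Glo luminescence was read; sodium butyrate at 4.5 mM final served as control.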
NPC1 promoter act = NPC1 promoter activation | 320,000 compounds, 2.4% hits | Potency, µM (highest dose often 9.22 µM), actives largely listed as activators | AID 485313 | Huh7 NPC1 promoter luciferase reporter, 24 h; also: nearly all actives have a fitted effect of over 60% in size
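Readout is luciferase luminescence, reflecting NPC1 promoter activation in stably transfected Huh7 cells after 24 h compound exposure at 37 °C in reduced-serum medium with 10% FBS.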
FLuc counter = counter-screen for miR-21 project: firefly luciferase inhibitors or activators; purified FLuc, Km substrates, luminescence inhibition; Potency, µM (series often up to 57.5 µM), most hits filed as inhibitors; P08659; 360,000 compounds, 6.9% hits; also: nearly all actives have a fitted effect of over 55% in size
Target sequence (P08659 whole entry, looked up): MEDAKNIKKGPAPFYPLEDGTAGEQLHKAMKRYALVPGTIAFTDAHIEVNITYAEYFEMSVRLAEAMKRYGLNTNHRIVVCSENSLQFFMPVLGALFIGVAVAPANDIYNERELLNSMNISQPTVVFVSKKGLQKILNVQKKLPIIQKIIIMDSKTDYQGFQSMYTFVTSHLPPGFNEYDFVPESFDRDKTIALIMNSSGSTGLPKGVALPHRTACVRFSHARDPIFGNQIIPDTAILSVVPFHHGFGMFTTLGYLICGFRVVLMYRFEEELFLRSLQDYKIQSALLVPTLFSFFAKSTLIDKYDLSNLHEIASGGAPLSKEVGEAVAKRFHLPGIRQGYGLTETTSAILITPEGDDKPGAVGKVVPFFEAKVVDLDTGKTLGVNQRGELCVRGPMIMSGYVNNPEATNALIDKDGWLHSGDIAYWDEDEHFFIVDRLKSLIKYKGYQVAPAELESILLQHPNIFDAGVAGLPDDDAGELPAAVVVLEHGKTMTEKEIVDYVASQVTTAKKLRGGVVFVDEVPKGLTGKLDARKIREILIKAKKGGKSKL
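Biochemical qHTS of compounds, final roughly 60 µM downward over six points, against 10 nM purified firefly luciferase using Km concentrations of substrates (10 uM D-luciferin, 10 uM ATP) in Tris acetate pH 7.5 buffer; luminescence output.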
ELG1 DNA repair = ELG1-dependent DNA repair inhibition. HEK293T ELG1-luciferase reporter, luminescence, 16 h; DNA damage induced by 5-fluorouridine. Potency, µM (top dose mostly 46.1 µM), actives largely listed as inhibitors. 330,000 compounds, 2.3% hits. AID 504467; also: nearly all actives have a fitted effect of over 55% in size
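Cells (2,000 per well) received 5-fluorouridine plus test compound or DMSO and were incubated 16 hr at 37 °C, 5% CO2. Luciferase activity was read by luminescence 30 min after ONE-Glo addition; signal suppression marked inhibition of damage-induced ELG1 function.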
Rab9 promoter act = activators of Rab9 promoter; Huh7 Rab9 promoter-luciferase reporter, luminescence, 24 h; Potency, µM (highest dose often 9.22 µM), most hits filed as activators; 320,000 compounds, 2.8% hits; AID 485297; also: nearly all actives have a fitted effect of over 60% in size
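Quantitative HTS format; Huh7 Rab9-luciferase reporter cells (1500/well) receive compound 2 h post-plating, incubate 24 h at 37 °C, then get luciferase reagent for 10 min before luminescence reading.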
Numbers stand for hits; n = inactive; u = inconclusive; x = no result shown; [ ] = remark or other dose. Calls follow the shape of the dose curve; as a rule, active = well fitted curve in the direction sought with a large enough effect; inconclusive = small, poorly fitted or top-dose-only effect, or another doubt; inactive = no such curve, though single readings can be large; an effect the other way counts as inactive or inconclusive.

SMILES | ELG1 genotox | SMN2 splice enh | NPC1 promoter act | FLuc counter | ELG1 DNA repair | Rab9 promoter act
COc1c(Cl)cc(C(=O)Nc2cccc(-c3nc4ccccc4[nH]3)c2)cc1Cl | x | n | x | u | x | x
Cc1c(C(=O)Nc2nc3ccccc3[nH]2)cccc1[N+](=O)[O-] | n | 20µM | n | 15µM | u | u
COc1c(O)cccc1/C=N/NC(=O)Cn1ccnc1C | n | x | n | n | 23µM | n
COc1ccccc1C(=O)NNC(=O)c1cccc(Br)c1 | u | x | 2.82µM | 12µM | u | u
CCOc1ccc(-n2c(SCC(=O)Nc3cc(C)on3)nnc2-c2c[nH]c3ccccc23)cc1 | u | n | n | n | n | n
O=C(Cc1c[nH]c2ccccc12)NCc1ccc(Cl)cc1Cl | n | n | n | 21µM | u | n
O=C(Nc1ccccc1F)c1ccc2c(Cl)c3c(nc2c1)CCC3 | x | u | x | 0.15µM | x | x
CSc1nc2sc3c(c2c(=O)n1C)CCC(C)C3 (configuration not stated) | n | n | n | 13µM | u | n
Cc1cnc(NC(=O)Cc2ccccc2Cl)s1 | n | x | n | n | n | n
O=C(CNC(=O)c1cccc(F)c1)N/N=C/C=C/c1ccccc1 | n | n | n | n | n | n
c1ccc2c(c1)CCN2CCN1CCc2ccccc21 | n | n | n | n | n | n
CC(C)c1nc2n(n1)C1(CCCCC1)[C@@H]1CCCC[C@@H]1N2 | x | x | x | n | x | x
COc1ccc(CNC(=O)CSCc2cnn(-c3ccccc3)c2-n2cccc2)cc1OC | x | n | x | n | x | x
CCc1ccc(CCC(=O)Nc2ccccc2C(=O)O)o1 | u | u | u | 19µM | u | u
O=C(Nc1ccc(-c2nc3ccc(NC(=O)c4cccs4)cc3[nH]2)cc1)c1cccs1 | 12.6µM | 10µM | n | n | u | n
c1ccc(CN2CCN(C3=Nc4cccc5cccc3c45)CC2)cc1 | n | n | n | 11µM | u | n
Cc1ccc(C)c(NC(=O)c2ccc(OCc3c(C)noc3C)cc2)c1 | n | x | n | n | n | n
Cc1ccc(/C=N/NC(=O)c2ccc3nc[nH]c3c2)s1 | n | n | n | u | u | n
CCOc1ccccc1OCCCC(=O)NNC(=O)c1ccc(F)cc1 | n | x | x | x | u | x
O=C(Nc1nc(-c2ccncc2)cs1)c1ccco1 | n | n | n | u | u | n
O=C(O)c1cccc(CSc2n[nH]c(-c3ccc(Cl)cc3Cl)n2)c1 | n | n | n | 26.9µM | n | n
CCOc1cccc2cc(-c3cn4cc(C)ccc4n3)c(=O)oc12 | u | 2.82µM | 0.631µM | 0.12µM | u | 0.562µM
CN1CCN(C(=O)c2ccc3c(c2)N(C)C(=O)/C(=C/c2cccc(Cl)c2)S3)CC1 | n | x | n | n | n | n
CCN1CCN(c2ncnc3c2cnn3-c2ccc(Cl)cc2)CC1 | u | x | 1.58µM | 6.01µM | u | 1.78µM
O=C(COC(=O)CCCSc1nc2ccccc2[nH]1)Nc1ccc(Cl)cc1 | n | n | n | 19µM | n | n
SMILES | ELG1 genotox | SMN2 splice enh | NPC1 promoter act | FLuc counter | ELG1 DNA repair | Rab9 promoter act
COc1cc(NC(=O)c2cc(OC)c(OC)c(OC)c2)c(OC)cc1NC(=O)CN1CCCCC1 | n | n | n | 13µM | u | n
COc1ccc(NC(=O)N(C)C[C@H]2Oc3c(NC(=O)C4CC4)cccc3C(=O)N([C@H](C)CO)C[C@@H]2C)cc1 | n | x | x | x | n | x
COc1ccccc1-c1nc(-c2ccc(Br)cc2)no1 | 3.7µM | 16µM | u | 4.8µM | u | 5µM
CS(=O)(=O)N1CCN(c2nc(-c3ccccc3)cs2)CC1 | u | n | n | u | u | n
Cc1cc(C(=O)NCc2cccs2)nn1C | n | x | n | n | n | n
O=C(Nc1ccc2c(c1)OCO2)c1ccccc1SCC(=O)N1CCCC1 | n | n | n | n | n | n
C/C(=N\Nc1ccccc1C(=O)O)c1ccncc1 | 3.3µM | x | 2.2µM | 11µM | u | 3.2µM
O=C(Nc1ccc(F)c(Cl)c1)c1ccc2c(Cl)c3c(nc2c1)CCCC3 | x | n | x | n | x | x
COc1cc(NC(=O)C2Cc3ccccc3CN2S(C)(=O)=O)cc(OC)c1 (configuration not stated) | n | x | n | n | n | n
CCCOc1cccc(-c2cc(C(=O)NN)c3ccccc3n2)c1 | n | n | n | 21µM | n | n
O=C(NCc1ccc(Cl)cc1)c1ccc(-c2ccccc2C(F)(F)F)o1 | n | n | n | n | n | n
COc1ccc(C(=O)Nc2cccc(-c3ccc(N4CCOCC4)nn3)c2)cc1 | n | x | u | 2.4µM | u | 4µM
c1ccc(-n2ncc3c(NCC4CCCO4)ncnc32)cc1 (configuration not stated) | n | n | 2µM | 17µM | n | 3.5µM
O=C(NC1CC1)c1ccc2c(Cl)c3c(nc2c1)CCCC3 | n | n | n | 13µM | n | n
Cc1ccc(S(=O)(=O)N2CCN(c3ccc(C(=O)N4CCOCC4)cc3[N+](=O)[O-])CC2)cc1 | n | n | n | n | 18µM | n
COC(=O)c1cc2c(s1)-c1ccccc1OC2 | n | n | n | 24µM | u | n
CCOC(=O)C1CCN(C(=O)CCc2nnc3ccc(NCc4ccco4)nn23)CC1 | n | x | n | n | n | n
C=CCNc1nnc(Cl)c2ccccc12 | n | n | n | n | n | n
COc1cccc(NC(=O)c2cccc(C)c2[N+](=O)[O-])c1 | u | u | n | 19µM | u | u
O=C(Nc1cccn(Cc2c(Cl)cccc2Cl)c1=O)C1CC1 | n | n | n | n | u | n
CCOC(=O)CN1c2ccccc2NC(=O)CC1C (configuration not stated) | n | n | n | n | u | n
Cc1ccc(-c2ccc(SCC(=O)Nc3nonc3C)nn2)cc1 | u | n | u | 12µM | u | u
COc1ccc(OCC(=O)Nc2ccccc2O)cc1 | 9.2µM | n | n | 21µM | u | u
CCn1nnc(NC(=O)c2ccc(C(C)(C)C)cc2)n1 | u | x | 2.2µM | 3.4µM | u | 1.3µM
O=C(COc1ccc(Cl)cc1Cl)NC(=S)N1CCCc2ccccc21 | n | n | n | 27µM | n | n
SMILES | ELG1 genotox | SMN2 splice enh | NPC1 promoter act | FLuc counter | ELG1 DNA repair | Rab9 promoter act
COc1cccc(C(=O)Nc2cc(Cl)c(O)c(Cl)c2)c1 | n | x | u | 15µM | u | n
Cc1oc(-c2ccc3c(c2)OCCO3)cc1C(=O)O | n | n | n | 2.39µM | 1.64µM | n
CSCc1ccc(C(=O)N2CCC(CCC(=O)N(C)Cc3ccccc3)CC2)o1 | n | x | n | n | n | n
CC1=NN(c2nc(-c3ccc(C)cc3)cs2)C(=O)C1N=Nc1cccc(C)c1 (configuration not stated) | n | n[1.84 µM] | n | u | u | u
Cc1noc(NS(=O)(=O)c2ccc(NC(=O)/C=C/c3ccc(Br)cc3)cc2)c1C | n | x | n | u | n | n
Cc1cc(C)n(-c2nc(Nc3ccccc3C(F)(F)F)nc(-n3nc(C)cc3C)n2)n1 | n | n | n | n | 13µM | n
COc1ccc2[nH]cc(CCNC(=O)Cc3c(F)cccc3Cl)c2c1 | n | x | n | n | n | n
NC(=S)N/N=C/c1ccccc1OC(=O)/C=C/c1ccccc1 | n | x | n | 26.9µM | n | n
